Assay outcomes: PubChem, National Center for Advancing Translational Sciences (NCATS)
Rows were chosen to be rich in hits. Some 7.4% of all compounds tested hit in one or more screens of this group.
Rab9 prom act – qHTS Assay for Rab9 Promoter Activators; 2.8% of 320,000 active; Huh7 Rab9 promoter-luciferase reporter, luminescence, 24 h; Potency, µM (series often up to 9.22 µM), hits mostly activators; note: nearly all actives have a fitted effect of over 60% in size
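Steps: seed 1500 Huh7 Rab9-luc cells per well, rest 2 h at 37 °C; add compound in DMSO; incubate 24 h; add luciferase reagent, 10 min ambient; read luminescence.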
SMN2 splice up – qHTS Assay for Enhancers of SMN2 Splice Variant Expression; HEK293 SMN2-luciferase splicing reporter, luminescence, 30-36 h; Potency, µM (highest dose often 46.1 µM), most hits filed as activators; 2.8% of 210,000 active; AID 1458, 2008; note: nearly all actives have a fitted effect of over 55% in size
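qHTS luciferase splicing reporter: luminescence rises when SMN2 exon 7 is included in transfected HEK293 cells. Compound exposure lasted 30-36 h at 37C, with 4.5 mM final sodium butyrate as control, followed by a ONE-Glo read.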
FLuc counter – qHTS profiling assay for firefly luciferase inhibitor/activator using purifed enzyme and Km concentrations of substrates (counterscreen for miR-21 project); Luciferin 4-monooxygenase (Photinus pyralis), P08659; purified FLuc, Km substrates, luminescence inhibition; Potency, µM (doses to about 57.5 µM), usual class: inhibitors; 6.9% of 360,000 active; note: nearly all actives have a fitted effect of over 55% in size
Target sequence (P08659 whole entry, looked up): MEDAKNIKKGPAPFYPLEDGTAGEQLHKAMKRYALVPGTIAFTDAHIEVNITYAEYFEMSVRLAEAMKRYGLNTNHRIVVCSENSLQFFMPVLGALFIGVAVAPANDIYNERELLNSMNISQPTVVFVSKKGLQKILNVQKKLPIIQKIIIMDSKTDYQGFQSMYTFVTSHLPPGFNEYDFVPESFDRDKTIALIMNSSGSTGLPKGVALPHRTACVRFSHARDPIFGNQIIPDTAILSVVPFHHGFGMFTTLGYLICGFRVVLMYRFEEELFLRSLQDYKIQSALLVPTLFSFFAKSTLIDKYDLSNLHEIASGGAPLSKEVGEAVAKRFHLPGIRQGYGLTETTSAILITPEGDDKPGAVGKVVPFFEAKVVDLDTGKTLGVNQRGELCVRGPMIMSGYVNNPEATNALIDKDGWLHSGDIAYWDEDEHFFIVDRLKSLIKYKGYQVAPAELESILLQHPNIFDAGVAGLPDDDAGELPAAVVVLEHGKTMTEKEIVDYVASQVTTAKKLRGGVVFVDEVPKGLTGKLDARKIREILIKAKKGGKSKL
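Purified P. pyralis luciferase, 10 nM final, with Km-level 10 uM D-luciferin and 10 uM ATP in 50 mM Tris acetate pH 7.5, 10 mM Mg acetate, 0.01% Tween-20, 0.05% BSA; 6-point qHTS titration about 60 µM downward; luminescence read.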
NPC1 promoter act – qHTS Assay for NPC1 Promoter Activators. Huh7 NPC1 promoter luciferase reporter, 24 h. Potency, µM (series often up to 9.22 µM), usual class: activators. 2.4% of 320,000 active. AID 485313, 2010; note: nearly all actives have a fitted effect of over 60% in size
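Compounds in DMSO were transferred onto Huh7 NPC1-luciferase reporter cells pre-incubated 2 h; after 24 h at 37 °C, Amplite reagent was dispensed and luminescence recorded 10 min later.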
p53 reactivator – qHTS assay for re-activators of p53 using a Luc reporter; Potency, µM (top dose mostly 92.2 µM), most hits filed as activators; AID 504706, 2011; H1299 p53-A138V BP100-luciferase reporter, luminescence, 24 h; 0.063% of 320,000 active; note: nearly all actives have a fitted effect of over 45% in size
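H1299 (p53-null), stable ts p53-A138V + BP100-Luc; 1000 cells/well, Opti-MEM/10% FBS; cpd 4 pt, 1:5; 24 h, 37 deg C, 5% CO2; detection reagent 10 min RT; luminescence.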
ELG1 genotoxic – qHTS screen for small molecules that induce genotoxicity in human embryonic kidney (HEK293T) cells expressing luciferase-tagged ELG1; HEK293T ELG1-luciferase reporter, luminescence, 16 h; Potency, µM (doses to about 46 µM), usual class: activators; 1.3% of 330,000 active; note: nearly all actives have a fitted effect of over 60% in size
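Reporter readout depends on ELG1 protein level, which increases with genetic stress. After 16 hr compound exposure at 37 °C, luciferase activity was quantified using ONE-Glo.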
A number is an active result; . = inactive; ? = inconclusive; / = no result given; [ ] = remark or other dose. Calls come from the whole dose curve; as a rule, active = well fitted curve in the direction sought with a large enough effect; inconclusive = small, poorly fitted or top-dose-only effect, or another doubt; inactive = no such curve, though single readings can be large; an effect the other way counts as inactive or inconclusive.

SMILES	Rab9 prom act	SMN2 splice up	FLuc counter	NPC1 promoter act	p53 reactivator	ELG1 genotoxic
Cn1c(SCC(=O)O)nnc1-c1ccc2ncccc2c1	.	/	.	.	.	.
CC(C(Sc1ccccc1N)c1ccccc1)[N+](=O)[O-] (centres undefined)	.	/	9.5µM	.	.	?
COc1cc(/C=C2\SC(=S)NC2=O)ccc1OS(=O)(=O)c1ccccc1	.	.	?	.	.	.
CCc1ccc(OCc2ccc(C(=O)NCc3ccccn3)o2)cc1	?	5µM	?	?	?	?
COc1ccc(N2C(=O)S[C@@H]3CS(=O)(=O)C[C@@H]32)cc1	.	.	.	.	.	.
CCn1nnc2cc(C(=O)NCCc3ccccc3F)ccc21	0.4µM	/	1.1µM	0.32µM	.	?
Cc1nc(NC(=O)c2ccccc2)sc1-c1csc(NCc2ccccc2)n1	.	.	?	.	.	.
COC(=O)c1ccc(N=NNc2ccc(C(=O)OC)cc2)cc1	?	?	?	?	.	18µM
Cc1cc2c(cc1S(=O)(=O)CCC(=O)N(C)C1CCCCC1)OCC(=O)N2	.	/	.	.	.	.
Clc1ccc(-c2cn3nc4c(nc3n2)CCCC4)cc1	0.32µM	1.8µM	0.24µM	0.2µM	.	?
O=C1c2ccccc2C(=O)C1c1ccccn1	1.41µM	/	10.7µM	2.51µM	.	?
CSc1ccc(NC(=O)NCc2ccccc2)cc1	4.5µM	/	?	4.5µM	.	?
O=C(Nc1ccc(F)cc1)c1ccccc1	?	.	23.9µM	?	.	?
COc1cc2cc(CNc3ccccc3)c(=O)n(CC(=O)Nc3cccc(Cl)c3C)c2cc1OC	/	/	.	/	/	/
O=C(N/N=C\c1ccc(Sc2ccccn2)o1)c1cccc(F)c1	.	?	.	.	.	.
C/C(=N\NC(=O)COc1ccc(C(C)(C)C)cc1)c1ccc2c(c1)OCCO2	.	.	19µM	.	.	.
CCc1nnc(NC(=O)c2ccc(S(C)(=O)=O)cc2)s1	.	/	21.3µM	?	.	.
O=C(Nc1nc2c(F)cccc2s1)c1ccco1	1.1µM	/	4.8µM	1.1µM	/	7.3µM
CCN(CC)c1ccc(C2C(C(N)=O)=C(C)Nc3nc(SCc4ccccc4Cl)nn32)cc1 (centres undefined)	/	.	.	/	/	/
COc1ccc(-c2nc3ccc(NS(C)(=O)=O)cc3o2)cc1	/	/	2.7µM	/	/	/
CCOc1ccc(-n2nc3cc(C)c(NC(=O)c4cc(OCC)c(OCC)c(OCC)c4)cc3n2)cc1	/	.	.	/	/	/
O=C(Nc1ccc(N2CCOCC2)cc1)c1ccc([N+](=O)[O-])o1	1.58µM	/	8.49µM	1.41µM	.	9.2µM
Cc1ccc(N2Cc3ccccc3C2=S)cc1	2.5µM	11µM	4.8µM	2.8µM	?	.
CC(C)(C)OC(=O)N1CCC(c2c(C(=O)N3CCN(c4ccccc4F)CC3)cnn2C(C)(C)C)CC1	/	/	.	/	/	/
CC(=O)Nc1cccc(OCCCNC(=O)c2ccc(C(C)(C)C)cc2)c1	.	/	19µM	.	.	.
SMILES	Rab9 prom act	SMN2 splice up	FLuc counter	NPC1 promoter act	p53 reactivator	ELG1 genotoxic
O=C(CCN1C(=O)/C(=C/c2ccc(F)cc2)SC1=S)N[C@@H](CO)Cc1ccccc1	.	/	.	.	.	.
C/C(=N\NC(=O)c1ccccc1)c1cccc(Br)c1	2.5µM	?	13µM	?	.	?
COC(=O)c1cc2sc(C)cc2n1Cc1nc(-c2ccc(C)cc2)oc1C	/	.	.	/	/	/
Cc1ccccc1-c1nc(SCC(=O)NCc2ccc(F)cc2)c2c(=O)n(C)c(=O)n(C)c2n1	/	/	.	/	/	/
O=C(Nc1cccnc1)c1cc(-c2ccc(Cl)cc2Cl)on1	?	/	0.379µM	3.98µM	.	?
CC1CCCN(C(=O)c2cc3ccc4cccnc4c3[nH]2)C1 (centres undefined)	/	/	0.426µM	/	/	/
S=C(Nc1ccccc1)N1CCc2ccccc21	.	/	?	.	.	.
